This note sets out measurements from PubChem BioAssay (EPA / NIEHS).

Several values for one entry are separate records, joined by “and”; a condition that tells them apart may be missing. Equal values may be shown once. Some structures have more than one record in an assay (separate samples or runs), and their calls can disagree. Activity calls are given as the source filed them. Rule for the calls: active = hit-call score of the fitted dose curve at least 0.9, where 1 is the maximum; inactive = score below 0.9.

Assay [1] in a line: ATG_DR4_LXR_CIS: Attagene CIS-FACTORIAL HepG2 Assay for human Liver X Receptor (LXR), DR4 submotif (AID 2282929). The note with it: HepG2 Attagene DR4 cis-reporter, mRNA transcription; AC50: actives raise or lower the signal unless noted; outcome: actives raise or lower the signal unless noted. An outline of the steps:
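After transient transfection with multiplexed cis-promoter reporter units, HepG2 cells received test chemicals for 24 h. Reporter mRNA induction, detected by fluorescence after RT-PCR and capillary electrophoresis, was scored relative to DMSO.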

For assay [2], the target named is Aryl hydrocarbon receptor (Homo sapiens) (UniProt P35869). Nature of the assay: ATG_Ahr_CIS: Attagene CIS-FACTORIAL HepG2 Assay for human Aryl Hydrocarbon Receptor (Ahr) (AID 2282930). The note with it: HepG2 AhR cis-factorial reporter transcription; actives raise or lower the signal. Put shortly: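 Endogenous factor activity is tracked through cis-promoter reporter units transfected into HepG2 cells. Transcript levels at 24 h are read by fluorescent RT-PCR and capillary electrophoresis, with activity in either direction scored relative to DMSO.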
Sequence of Aryl hydrocarbon receptor (Homo sapiens) (P35869 whole entry, looked up): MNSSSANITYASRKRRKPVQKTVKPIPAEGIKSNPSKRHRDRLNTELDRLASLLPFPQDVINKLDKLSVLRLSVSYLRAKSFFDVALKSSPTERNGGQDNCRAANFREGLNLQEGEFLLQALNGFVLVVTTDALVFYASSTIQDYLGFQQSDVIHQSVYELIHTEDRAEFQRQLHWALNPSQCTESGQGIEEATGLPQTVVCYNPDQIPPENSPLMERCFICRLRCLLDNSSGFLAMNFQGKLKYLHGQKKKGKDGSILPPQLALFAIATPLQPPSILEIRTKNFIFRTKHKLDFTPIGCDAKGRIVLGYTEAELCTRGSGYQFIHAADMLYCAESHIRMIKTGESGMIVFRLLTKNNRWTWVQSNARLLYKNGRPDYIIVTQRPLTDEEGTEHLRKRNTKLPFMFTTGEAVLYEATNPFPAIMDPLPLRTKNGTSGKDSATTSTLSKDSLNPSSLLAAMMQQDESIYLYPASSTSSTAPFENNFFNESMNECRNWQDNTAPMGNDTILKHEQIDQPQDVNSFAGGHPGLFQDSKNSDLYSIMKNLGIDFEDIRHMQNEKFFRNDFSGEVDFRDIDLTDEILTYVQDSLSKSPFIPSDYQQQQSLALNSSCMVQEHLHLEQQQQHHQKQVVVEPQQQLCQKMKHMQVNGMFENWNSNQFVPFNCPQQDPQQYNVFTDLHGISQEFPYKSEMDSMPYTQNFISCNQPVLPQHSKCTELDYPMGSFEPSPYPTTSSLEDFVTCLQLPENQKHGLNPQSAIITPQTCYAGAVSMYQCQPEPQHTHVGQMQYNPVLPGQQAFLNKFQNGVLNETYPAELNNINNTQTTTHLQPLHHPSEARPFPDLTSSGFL

Assay [3] in a line: ATG_AP_1_CIS: Attagene CIS-FACTORIAL HepG2 Assay for human Activator Protein 1 (AP-1) (AID 2282931). The conditions noted are these: HepG2 Attagene cis-factorial AP-1 reporter mRNA; actives raise or lower the signal. Put shortly: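 After 24 h incubation with test chemical, RNA from transfected HepG2 cells was reverse-transcribed, amplified, fluorescently labelled and digested before capillary electrophoresis. Reporters were driven by cis-regulatory promoters; activity fitted bidirectionally versus DMSO.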

Assay [4] can be described thus: ATG_AP_2_CIS: Attagene CIS-FACTORIAL HepG2 Assay for human Activator Protein 2 (AP-2) (AID 2282932). The note with it: HepG2 AP-2 cis-reporter, Attagene transcription factor profiling; AC50: actives raise or lower the signal unless noted; outcome: actives raise or lower the signal unless noted. Put shortly: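 Read-out: fluorescent reporter mRNA via RT-PCR and capillary electrophoresis, 24 h post-dose in transiently transfected HepG2. Endogenous factors drive cis-promoter reporters; gain or loss of signal fitted bidirectionally against DMSO.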

Assay [5] can be described thus: ATG_BRE_CIS: Attagene CIS-FACTORIAL HepG2 Assay for human Bone Morphogenetic Protein (BMP) Response Element (BRE) (AID 2282933). The conditions noted are these: HepG2 BMP response element reporter, Attagene transcription factor profiling; actives raise or lower the signal. Put shortly:
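Multiplexed cis-reporter assay, HepG2, 24 h exposure. mRNA from reporter units quantified via RT-PCR/CE; DMSO baseline; bidirectional curve fit.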

The target in assay [6] is Transcription factor E2F1 (Homo sapiens) (UniProt Q01094). Nature of the assay: ATG_E2F_CIS: Attagene CIS-FACTORIAL HepG2 Assay for human E2F Transcription Factor 1 (AID 2282935). The note with it: HepG2 Attagene cis-reporter, E2F reporter RNA transcripts; actives raise or lower the signal. An outline of the steps:
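Transient MRTU transfection of HepG2; 24 h compound exposure; RNA → oligo(dT) RT → PCR → FAM label → HpaI cut → CE fluorescence. Gain/loss of signal fit against DMSO.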

The nature of assay [7]: ATG_M_61_CIS: Attagene CIS-FACTORIAL HepG2 Assay for M61 Transcription Factor (Internal Marker) (AID 2282937). The conditions noted are these: HepG2 Attagene CIS-FACTORIAL M61 internal marker reporter; actives raise or lower the signal. Put shortly:
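Using transiently transfected HepG2 liver cells, reporter transcript levels were assessed 24 h post-dosing by RT-PCR and capillary electrophoresis. Changes in either direction were fitted relative to DMSO controls.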

Assay [8] in a line: ATG_EGR_CIS: Attagene CIS-FACTORIAL HepG2 Assay for human Early Growth Response 1 (EGR1) (AID 2282938). The note with it: HepG2 Attagene CIS-FACTORIAL EGR reporter mRNA; actives raise or lower the signal. Put shortly: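 Fluorescent capillary-electrophoresis signal of reporter cDNA fragments serves as read-out. HepG2 cells bear transiently transfected cis-promoter reporter units and are exposed 24 h; gain- or loss-of-signal is fitted against DMSO.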

A short description of assay [9]: ATG_M_19_CIS: Attagene CIS-FACTORIAL HepG2 Assay for M19 Transcription Factor (Internal Marker) (AID 2282939). The conditions noted are these: HepG2 Attagene CIS-FACTORIAL M19 internal marker reporter; actives raise or lower the signal. Put shortly:
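Signals come from fluorescence of labelled reporter-specific PCR fragments resolved by capillary electrophoresis, following 24 h treatment of HepG2 cells transfected with cis-promoter reporter units; activity was fitted in both directions relative to DMSO.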

The nature of assay [10]: ATG_ERE_CIS: Attagene CIS-FACTORIAL HepG2 Assay for Estrogen Response Element (ERE) (AID 2282940). The note with it: HepG2 ERE cis-reporter, Attagene RNA transcript; actives raise or lower the signal. An outline of the steps: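 Fluorescence of capillary-separated, FAM-labelled reporter cDNA fragments indicates reporter mRNA levels in HepG2 cells exposed to chemicals for 24 h. Transient transfection with cis-regulated units; data fitted in both directions against DMSO.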

The nature of assay [11]: ATG_Ets_CIS: Attagene CIS-FACTORIAL HepG2 Assay for human Erythroblast Transformation Specific (ETS) (AID 2282941). The conditions noted are these: HepG2 ETS cis-reporter transcription; AC50: actives raise or lower the signal unless noted; outcome: actives raise or lower the signal unless noted. An outline of the steps:
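Bidirectional fit versus DMSO of reporter mRNA signal, detected by RT-PCR and capillary electrophoresis in HepG2 cells transiently transfected with cis-element reporters and dosed 24 h.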

In assay [12] the target is Hepatocyte nuclear factor 3-beta (Homo sapiens) (UniProt Q9Y261). The assay can be described thus: ATG_FoxA2_CIS: Attagene CIS-FACTORIAL HepG2 Assay for human Forkhead box A2 (FOXA2) (AID 2282942). The note with it: HepG2 cis-reporter transcription factor activity, 24 h; actives raise or lower the signal. An outline of the steps: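 Fluorescence signal of reporter cDNA fragments, separated by capillary electrophoresis, reflects endogenous transcription factor activity in transfected HepG2 after 24 h. Both increases and decreases fitted against DMSO.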
Sequence of Hepatocyte nuclear factor 3-beta (Homo sapiens) (Q9Y261 whole entry, looked up, the tested form may be a part): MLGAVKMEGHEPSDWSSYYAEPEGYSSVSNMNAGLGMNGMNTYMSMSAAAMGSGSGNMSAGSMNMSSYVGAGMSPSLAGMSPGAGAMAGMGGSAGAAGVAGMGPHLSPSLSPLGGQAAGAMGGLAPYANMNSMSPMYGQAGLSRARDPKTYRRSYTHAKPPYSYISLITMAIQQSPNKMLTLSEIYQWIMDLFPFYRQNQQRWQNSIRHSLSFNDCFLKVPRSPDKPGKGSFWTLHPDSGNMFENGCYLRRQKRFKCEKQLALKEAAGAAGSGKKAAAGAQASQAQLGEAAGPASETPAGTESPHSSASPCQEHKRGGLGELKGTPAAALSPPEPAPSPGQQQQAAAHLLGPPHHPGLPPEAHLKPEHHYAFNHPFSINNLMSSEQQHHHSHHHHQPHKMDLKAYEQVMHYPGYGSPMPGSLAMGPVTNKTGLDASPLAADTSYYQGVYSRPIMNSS

A short description of assay [13]: ATG_FoxO_CIS: Attagene CIS-FACTORIAL HepG2 Assay for human Forkhead box O (FoxO) (AID 2282943). The note with it: HepG2 Attagene cis-reporter, FoxO element, mRNA; actives raise or lower the signal. Put shortly:
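Transfected HepG2 reporter cells exposed to test chemical for 24 h; reporter RNA measured by reverse transcription, PCR and fluorescent capillary electrophoresis; curves fitted for increases and decreases against DMSO.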

Assay [14] in a line: ATG_GATA_CIS: Attagene CIS-FACTORIAL HepG2 Assay for human GATA Binding Protein (AID 2282944). The conditions noted are these: HepG2 GATA cis-element reporter, Attagene multiplex mRNA; actives raise or lower the signal. Put shortly:
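After transfecting HepG2 cells with multiple cis-regulated reporter units, chemicals are dosed for 24 h; isolated RNA undergoes RT-PCR and fluorescent labeling before capillary electrophoresis, with activity expressed against DMSO.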

The nature of assay [15]: ATG_GLI_CIS: Attagene CIS-FACTORIAL HepG2 Assay for human Zinc Finger Protein GLI1 (AID 2282945). The conditions noted are these: HepG2, Attagene cis-factorial reporter mRNA, GLI element; actives raise or lower the signal. An outline of the steps: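 Transiently transfected HepG2 cells report endogenous transcription factor activity via cis-element-driven reporter units. After 24 h compound exposure, reporter mRNA was measured by RT-PCR with capillary electrophoresis; bidirectional fitting against DMSO baseline.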

A short description of assay [16]: ATG_ISRE_CIS: Attagene CIS-FACTORIAL HepG2 Assay for human Interferon Regulatory Factor 1 (IRF1) binding to an Interferon-Stimulated Response Element (ISRE) (AID 2282948). The note with it: HepG2 ISRE cis-reporter (Attagene), mRNA transcription readout; actives raise or lower the signal. Put shortly: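 Uses HepG2 liver cells transfected with cis-regulated reporters and measures mRNA 24 h post-dosing through RT-PCR, primer-extension labelling and capillary electrophoresis, with DMSO as negative control.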

Assay [17] has as its target Retinoic acid receptor alpha (Homo sapiens) (UniProt P10276). The assay can be described thus: ATG_DR5_RAR_CIS: Attagene CIS-FACTORIAL HepG2 Assay for human Retinoic Acid Receptor Alpha (RARE), DR5 submotif (AID 2282934). The conditions noted are these: HepG2 Attagene cis-factorial RARE DR5 reporter, mRNA; actives raise or lower the signal. Put shortly: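 After 24 h of chemical exposure, transiently transfected HepG2 cells were lysed for total RNA; the DR5-regulated reporter transcript was quantified via RT-PCR and capillary electrophoresis, with activity fitted bidirectionally against DMSO.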

Assay [18] in a line: ATG_E_Box_CIS: Attagene CIS-FACTORIAL HepG2 Assay for human Enhancer Box (E-box) (AID 2282936). The conditions noted are these: HepG2 E-box cis-reporter transcription, actives raise or lower the signal. Put shortly:
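Transiently transfected HepG2, endogenous TF-driven reporters, 24 h dosing. Readout: RT-PCR plus capillary electrophoresis of fluorescent reporter fragments. Gain or loss of signal fitted bidirectionally against DMSO baseline.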

For assay [19], the target named is Bile acid receptor (Homo sapiens) (UniProt Q96RI1). Nature of the assay: ATG_IR1_CIS: Attagene CIS-FACTORIAL HepG2 Assay for human Nuclear Receptor Subfamily 1 Group H Member 4 (NR1H4), IR1 submotif (AID 2282946). The conditions noted are these: IR1 reporter transcription, actives raise or lower the signal. Put shortly:
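Fluorescence of capillary-separated, HpaI-digested RT-PCR reporter products gave IR1-element mRNA induction in HepG2 cells 24 h after dosing. Endogenous transcription factors drove the cis-regulated reporters; activity was fitted bidirectionally against DMSO.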

Assay [20] in a line: ATG_GRE_CIS: Attagene CIS-FACTORIAL HepG2 Assay for human Glucocorticoid Response Elements (GRE) (AID 2282947). The conditions noted are these: HepG2 GRE cis-reporter, Attagene multiplex mRNA; AC50: actives raise or lower the signal unless noted; outcome: actives raise or lower the signal unless noted. Put shortly:
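Read-out: fluorescent reporter-transcript fragments separated by capillary electrophoresis after RT-PCR. Transiently transfected HepG2 cells carrying cis-element-driven reporter units were dosed for 24 h; gain or loss of signal fitted against DMSO control.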

Sequence of Transcription factor E2F1 (Homo sapiens) (Q01094 whole entry, looked up): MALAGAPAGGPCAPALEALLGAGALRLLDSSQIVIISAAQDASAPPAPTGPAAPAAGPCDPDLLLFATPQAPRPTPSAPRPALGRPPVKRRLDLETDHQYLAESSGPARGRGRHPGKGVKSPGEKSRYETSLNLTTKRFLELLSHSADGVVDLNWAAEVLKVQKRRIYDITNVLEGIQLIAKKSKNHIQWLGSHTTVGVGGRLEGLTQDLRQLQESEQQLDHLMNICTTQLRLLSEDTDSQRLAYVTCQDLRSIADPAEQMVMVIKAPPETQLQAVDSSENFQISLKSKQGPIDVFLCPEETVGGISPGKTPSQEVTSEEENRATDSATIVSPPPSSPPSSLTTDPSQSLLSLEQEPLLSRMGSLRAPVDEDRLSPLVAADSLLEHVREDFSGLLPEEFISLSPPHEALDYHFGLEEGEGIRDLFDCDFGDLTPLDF
Sequence of Bile acid receptor (Homo sapiens) (Q96RI1 whole entry, looked up): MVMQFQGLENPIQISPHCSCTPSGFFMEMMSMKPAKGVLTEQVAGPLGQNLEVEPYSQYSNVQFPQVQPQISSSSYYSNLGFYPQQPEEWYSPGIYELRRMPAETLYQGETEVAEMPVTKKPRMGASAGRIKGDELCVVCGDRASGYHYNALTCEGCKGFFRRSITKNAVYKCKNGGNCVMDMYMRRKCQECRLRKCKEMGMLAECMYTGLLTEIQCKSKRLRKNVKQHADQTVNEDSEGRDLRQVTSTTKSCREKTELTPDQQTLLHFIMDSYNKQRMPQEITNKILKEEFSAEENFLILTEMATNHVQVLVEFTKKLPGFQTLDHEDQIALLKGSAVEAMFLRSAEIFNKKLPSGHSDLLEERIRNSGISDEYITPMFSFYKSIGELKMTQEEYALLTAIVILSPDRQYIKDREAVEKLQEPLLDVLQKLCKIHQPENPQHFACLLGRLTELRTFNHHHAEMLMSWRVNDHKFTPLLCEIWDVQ
Sequence of Retinoic acid receptor alpha (Homo sapiens) (P10276 whole entry, looked up): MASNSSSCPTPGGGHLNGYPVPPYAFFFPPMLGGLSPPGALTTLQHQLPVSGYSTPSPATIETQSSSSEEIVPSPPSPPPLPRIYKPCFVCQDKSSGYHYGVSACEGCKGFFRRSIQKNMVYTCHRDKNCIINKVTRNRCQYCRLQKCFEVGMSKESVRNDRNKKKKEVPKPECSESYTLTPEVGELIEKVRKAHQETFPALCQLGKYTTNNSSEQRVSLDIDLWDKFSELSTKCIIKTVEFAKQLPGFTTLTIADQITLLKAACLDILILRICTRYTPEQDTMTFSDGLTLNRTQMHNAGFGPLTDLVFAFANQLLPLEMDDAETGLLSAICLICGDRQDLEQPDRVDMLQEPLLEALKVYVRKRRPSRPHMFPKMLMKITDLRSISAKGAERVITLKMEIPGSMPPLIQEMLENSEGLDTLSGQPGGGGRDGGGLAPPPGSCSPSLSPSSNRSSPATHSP

On to `C=C(c1ccc(C(=O)O)cc1)c1cc2c(cc1C)C(C)(C)CCC2(C)C`, for which the AC50 in assay [1] is 2.99 µM (active); in assay [3], 11.4 µM (active); in assay [4], 18.3 µM (active) and 34.7 µM (active); in [6], 31 µM (active); in assay [8], 11.1 µM (active); in assay [9], 34.1 µM (active). The AC50 in [10] is 0.0545 µM (active); in assay [14], 35.6 µM (active); in assay [15] it was 28.6 µM (active); in assay [16], 16.8 µM (active). For the same compound, the compound was classed as inactive in assay [1], in assay [2], in assay [3], in assay [5], in assay [6] and in assay [7]. Besides, the call in assay [8], in assay [9], in [10], in assay [11], in [12] and in assay [13] was inactive. Further, the outcome in assay [14], in [15] and in [16] was inactive.

As to `OCC1CCC(CO)CC1` (stereo unspecified), the result in [1], in assay [2], in [3], in assay [4], in assay [5] and in [17] was inactive. Also, the compound was classed as inactive in [6], in assay [18], in assay [7], in assay [8], in assay [9] and in [11]. Besides, the result in [12], in [13], in assay [14], in assay [15], in assay [19] and in assay [20] was inactive. The compound was called inactive in [16]. The AC50 in [10] was 23.2 µM (active).

`O=C(C=C(O)C(F)(F)F)C(F)(F)F`: the compound was called inactive in assay [1], in assay [2], in [3], in [4], in assay [5] and in [17]. The compound was classed as inactive in assay [6], in assay [18], in assay [7], in [8], in assay [9] and in assay [10]. Also, the outcome in assay [11], in [12], in assay [13], in assay [14], in assay [15] and in assay [19] was inactive. For the same compound, the compound was called inactive in [20] and in [16].

As to `CCCCCCc1ccc(N)cc1`, the result in assay [1], in assay [3], in assay [4], in assay [5], in assay [17] and in assay [6] was inactive. Moreover, the outcome in assay [18], in [7], in assay [8], in [9], in assay [11] and in assay [12] was inactive. Moreover, the compound was called inactive in assay [13], in assay [14], in [15], in assay [19] and in [20]. The AC50 in assay [2] was 45.5 µM (active); in [10] it was 5.06 µM (active); in [16], 26.9 µM (active).

Regarding `Cc1ccccc1C(OCCN(C)C)c1ccccc1` (stereo unspecified), the AC50 in [1] is 135 µM (active). Also, the compound was called inactive in assay [1], in [2], in [3], in [4], in assay [5] and in [17]. Moreover, the compound was called inactive in assay [6], in assay [18], in assay [7], in assay [8], in [9] and in assay [10]. Further, the compound was called inactive in assay [11], in assay [12], in [13], in [14], in assay [15] and in assay [19]. In addition, the compound was called inactive in assay [20] and in assay [16].
